According to PubChem BioAssay AID2147 (National Center for Advancing Translational Sciences (NCATS), 2009):
Values joined by “and” are separate entries in the source; they are usually repeats but may differ in a detail not shown here. Equal values may be shown once. In all, about 230,000 compounds went through this assay and about 3,600 (1.6%) were called active. Inconclusive results (about 15%) are left out. Calls follow the shape of the dose curve; as a rule, active = well fitted inhibition curve with a large enough effect (not every such curve was filed as active); inconclusive = small, poorly fitted or top-dose-only effect, or another doubt; inactive = no such curve, though single readings can be large or run the other way. For the sample, actives were picked, then their nearest neighbours and some compounds at random. Some compounds were tested as several samples or in several runs, with calls that do not always agree.

target: Lysine-specific demethylase 4E (Homo sapiens) (UniProt B2RXH2); assay: qHTS Assay for Inhibitors of Human Jumonji Domain Containing 2E (JMJD2E); details: JMJD2E catalytic domain, FDH-coupled NADH fluorescence (FDH is formaldehyde dehydrogenase); series mostly up to 57.1 µM; activity change, negative = inhibition: at the top concentration
From the text: Assay Provider: Structural Genomics Consortium [SGC] Screening Center PI: Austin, C.P. Screening Center: NIH Chemical Genomics Center [NCGC] The fine interplay among methylation states of several lysine residues on the tails of histone proteins is a major determinant of the transcriptional state of the associated DNA coding regions and is commonly referred to as the histone code. Histone lysine demethylases catalyze the removal of methyl groups from methylated lysine sidechains on histones H3 and H4, thus antagonizing the reactions catalyzed by histone lysine methyltransferases. […] In search for novel inhibitors of JMJD2E demethylase, a member of the largest set of histone demethylases belonging to the Fe(II) and 2-oxoglutarate oxygenase (2OG) superfamily, we performed a quantitative high-throughput screen (Inglese 2006) by using an assay which utilizes a trimethylated peptide substrate corresponding to a fragment of histone H3 (sequence ARKme3STGGK) with detection of the formaldehyde co-product in real time by a formaldehyde dehydrogenase (FDH) coupled reaction. FDH catalyzes oxidation of formaldehyde to formic acid with the concomitant reduction of the non-fluorescent beta-nicotinamide adenine dinucleotide hydrate (NAD+) cofactor to the fluorescent NADH co-product. References: Inglese, J., Auld, D., Jadhav, A., Johnson, R., Simeonov, A., Yasgar, A., Zheng, W. and Austin, C. Proc Natl Acad Sci USA 2006, 103, 11473-11478. N. R. Rose, S. S. Ng, J. Mecinovic, B. M. Lienard, S. H. Bello, Z. Sun, M. A. McDonough, U. Oppermann and C. J. Schofield, J Med Chem, 2008, 51, 7053-7056. Sakurai, M., Rose, N., Schultz, L., Quinn, A., Jadhav, A., Ng, S., Oppermann, U., Schofield, C.J. and Simeonov, A. Mol BioSystems 2009, in press. S. Michael, D. Auld, C. Klumpp, A. Jadhav, W. Zheng, N. Thorne, C. Austin, J. Inglese and A. Simeonov, Assay Drug Dev Technol, 2008, 6, 637-657.
Reagents and Controls: Ferrous ammonium sulfate, (+)-sodium L-ascorbate, beta-nicotinamide adenine dinucleotide hydrate (NAD+), Tween-20, formaldehyde dehydrogenase from P. putida (FDH), and disodium 2-oxoglutarate were from Sigma (St. Louis, MO). Black solid-bottom 384-well or 1,536-well assay plates were from Greiner Bio-One (Monroe, NC). Enzyme was supplied by Prof. Udo Oppermann, SGC-Oxford. The catalytic domain of human JMJD2E (residues 1-337) was produced as an N-terminally His6-tagged protein in E. coli, and purified by Ni-affinity chromatography and size-exclusion chromatography, and stored in HEPES 50 mM/ NaCl 500 mM pH 7.5, as reported in Rose 2008. The trimethylated histone peptide substrate ARK(me3)STGGK was synthesized and HPLC-purified by the Tufts University Core Facility (Boston, MA). Substrate solution (Sakurai 2009) contained 50 uM ARK(me3)STGGK, 0.00025 U/uL FDH, 50 uM 2-oxoglutarate, 250 uM NAD+, 1 mM ascorbate, and 10 uM ferrous ammonium sulfate. Controls and plate map: Buffer (150 mM HEPES pH 7.5 containing 0.01% Tween-20) in columns 3 and 4 as negative control (no enzyme) and 100 nM JMJD2E final concentration in columns 1,2, and 5-48. Assay Steps: Enzyme and buffer solutions (3 uL) were dispensed into a 1,536-well Greiner black solid-bottom assay plate. The library compounds (23 nL) were transferred using a Kalypsys pintool equipped with 1,536-pin array. The plate was incubated at room temperature (15 min), and then a 1 uL aliquot of substrate solution was added to initiate the reaction. The plate was transferred to ViewLux imager where an initial reading using standard UV optics (Ex 340 nm, Em 450 nm) was obtained. The plate was then removed from the reader, incubated for 30 minutes at room temperature, and returned to the reader for a second fluorescence reading. A fully automated robotic screening system (Kalypsys Inc, San diego, CA) was used to perform the above steps as described previously (Michael 2008). […]
Also: nearly all actives have a fitted effect of over 50% in size.
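For activity change, negative = inhibition in this document: 0% = wells with enzyme and -100% = buffer wells without enzyme.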
Potency is read from the fitted curve at half-maximal effect.

Lysine-specific demethylase 4E (Homo sapiens), sequence (B2RXH2 1-337 limits assumed): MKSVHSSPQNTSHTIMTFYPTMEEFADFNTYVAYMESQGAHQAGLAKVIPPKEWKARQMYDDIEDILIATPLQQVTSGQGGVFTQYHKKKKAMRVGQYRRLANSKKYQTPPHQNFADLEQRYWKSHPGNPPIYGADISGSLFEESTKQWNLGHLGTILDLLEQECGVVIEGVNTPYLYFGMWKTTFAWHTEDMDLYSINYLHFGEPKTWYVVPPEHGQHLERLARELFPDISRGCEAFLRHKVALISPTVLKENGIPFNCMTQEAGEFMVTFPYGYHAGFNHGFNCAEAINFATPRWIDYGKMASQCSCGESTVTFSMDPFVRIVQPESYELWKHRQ

Activity change, negative = inhibition, inactive:
COc1ccc2c(c1)O[C@@H](c1ccc3c(c1)OCO3)[C@H](OC(=O)NCCc1ccc(OC)c(OC)c1)C2=O 3.27%
C=CCN(C(=O)Nc1ccc2c(c1)nc(C)n2C)c1ccccc1 1.69%
COc1ccccc1P(=O)(c1ccccc1)c1ccccc1NC(C)=O (configuration not stated) 3.73%
COc1ccc(CCNC(=O)C(Sc2ccccn2)c2ccccc2)cc1OC (configuration not stated) -33.4%
OCCC1CN(Cc2ccc(Oc3ncccn3)cc2)CCN1CCc1ccccc1 (configuration not stated) -5.89%
Cc1ccc(CN(Cc2cccnc2)C(=S)Nc2cc(Cl)ccc2C)cc1 -10%
Oc1ccc2ccccc2c1C=Nc1ccccc1 -5.63%
O=C(COc1ccc([N+](=O)[O-])cc1Cl)Nn1cnnc1 -3.14%
Cc1nc2cccnc2nc1C 1.81%
Cc1noc(C)c1COC(=O)COc1ccc(-c2ccccc2)cc1 7.05%
COc1ccc(N=C(C)c2sc3ccccc3c2O)cc1 -1.68%
COc1ccccc1OCC(=O)O/N=C(\N)c1ccccn1 -4.76%
COC(=O)c1cc(C(=O)CSc2nc(C)cc(C)n2)ccc1O -28.2%
Cc1nnc(SC(C(=O)c2ccccc2)c2ccccc2)[nH]c1=O (configuration not stated) -1.45%
Cc1cc(=O)n2c3c(cccc13)CCC2 -18.6%
CC(C)(C)NC(=O)NCc1ccco1 0.475%
CC(=O)Nc1ccc(NC(=O)CSc2ncnc3c2cnn3Cc2ccccc2)cc1 0.598%
CC(=O)Nc1nc2c(s1)C(=O)NCC(C)(C)C2 6.1%
S=c1[nH]nc(COc2ccccc2)n1-c1ccccc1 -9.54%
Cc1c(Cl)cccc1NC(=S)N(Cc1ccccc1)Cc1cccnc1 4.24%
O=C(CS(=O)(=O)c1ccc(C(F)(F)F)cn1)NNC(=O)c1ccccc1 3.69%
CCNc1nc(NCC)nc(N/N=C/c2ccc(O)c(OC)c2)n1 -5.62%
CS(=O)(=O)c1sc(C(=O)NC(=S)Nc2ccc(OC(F)(F)F)cc2)c2c1C=CCC2 -6.61%
Cc1ccc(NC(=O)/C(=C\c2ccccc2)NC(=O)c2ccco2)cc1 8.1%
Cc1ccccc1OCC(O)CN1CCN(c2ccccn2)CC1 (configuration not stated) -7.16%
O=C1CC(N2CCN(c3ccc(F)cc3)CC2)C(=O)N1c1ccccc1 (configuration not stated) -0.114%
Cc1cccc(-n2cc(CN3CCN(C(=O)c4ncn[nH]4)CC3)c(-c3cccc(F)c3)n2)c1 8.66%
COc1ccc(CN2C(=O)C(C)S/C2=N/N=C/c2ccco2)cc1 (configuration not stated) 8.02%
S=C(NCCc1ccccc1)N1CCCCC1 0.522%
COc1ccc(CCNC(=O)CCCCn2c(=O)[nH]c3ccccc3c2=O)cc1OC 3.97%
Cc1ccc(SCc2c(C(=O)N/N=C/C3CC=CCC3)nnn2-c2nonc2N)cc1 (configuration not stated) 6.28%
CCN(CC)CC1(O)CCN(C(=O)c2ccc(Cl)c(Cl)c2)CC1 -3.78%
CCc1nc(C)cn1S(=O)(=O)c1cc([N+](=O)[O-])ccc1Cl 6.08%
O=C(NC1CC1)C1=C[C@H](c2c[nH]c3ccccc23)C[C@H](OCc2ccc(CO)cc2)O1 1.29%
COc1cccc([C@@H]2Oc3ccc(Br)cc3C(=O)[C@H]2OC(=O)NCc2ccc3c(c2)OCO3)c1 -24.1%
CC(C)C[C@H](CO)Nc1nc(N(C)c2cccc(Cl)c2)c2ncn(C(C)C)c2n1 2.12%
CCN(CC)CCN1C(=O)C(=O)/C(=C(/O)c2ccccc2)C1c1ccccc1F (configuration not stated) -9.65%
CCCCCCCC(=O)OC(CN1CCCCCC1)CN1CCCC1=O (configuration not stated) 1.81%
CCn1cc(C(=O)NCC2CCCO2)c(=O)c2cc(S(=O)(=O)N3CCCCC3)ccc21 (configuration not stated) -1.81%
O=C(Nc1ccc(S(=O)(=O)Nc2nccs2)cc1)c1cccc(S(=O)(=O)N2CCOCC2)c1 -2.79%
O=c1[nH]c(CSc2ccccc2)nc2c1oc1ccccc12 -0.198%

Potency, active:
CCOC(=O)N1CCN(C(c2cccnc2)c2ccc3cccnc3c2O)CC1 (configuration not stated) 14.1 µM
CCOc1cccc(/C=N/N2C(=O)CSC2=S)c1O 31.6 µM
O=c1c(O)c(Br)ccc2c(Br)c(O)c(O)c(O)c12 7.08 µM
Cc1ccc(-c2nc(-c3cccnc3)sc2CC(=O)Nc2ccc(C)c(Cl)c2)cc1 15.8 µM
CCn1cc(C(=O)NCCCN2CCCCCC2)c(=O)c2cc(S(=O)(=O)N3CCc4ccccc4C3)ccc21 25.1 µM
O=C(/C=C/Sc1ncn[nH]1)c1ccc(Cl)cc1 7.08 µM
CCCc1ccc(C(=O)[C@@H]2[C@@H](C(C)=O)N3c4ccc(F)cc4C=C[C@@H]3[C@@]23C(=O)Nc2ccccc23)cc1 14.1 µM
O=c1[nH]c(=S)[nH]c2[nH]c(=S)[nH]c12 28.2 µM
Cc1ccc(C(C[N+](=O)[O-])c2c(C)cc3ccccn23)cc1 (configuration not stated) 25.1 µM
COc1ccc(C2C(C#N)=C(N)Oc3cc(N)ccc32)cc1OC (configuration not stated) 12.6 µM

Potency, inactive and 25.1 µM (active):
COc1ccccc1OCCNCC(O)COc1cccc2[nH]c3ccccc3c12 (configuration not stated)
